The values below come from the supplement of paper PMC12297408.

Each structure is given as a SMILES string. Several values for one entry are separate records, joined by “and”; a condition that tells them apart may be missing. Equal entries are not always repeated. Structures can show the parent of a compound that is named as a salt. Values without a mark were called inactive.

This experiment deals with Plasmodium falciparum NF54/iGP1_RE9H ulg8 stage V gametocytes. The experiment can be described thus: gametocyte viability (luciferase signal relative to DMSO control) (% of DMSO control); higher = less gametocytocidal activity, active = 50 or less. Conditions: exposure time: 72 h. The essentials: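 NF54/iGP1_RE9Hulg8 stage V gametocytes (day 12; ~2.5% gametocytemia, 3% hematocrit) in medium with 0.5% Albumax II were added to 96-well plates of nanolitre-spotted compounds (10 mM DMSO stocks), giving 10 µM or 1 µM, one well each. Plates were incubated 72 h at 37 °C. Then 90 µl was mixed with 10 µl D-luciferin (30 mg/ml) and luminescence was read on an IVIS Lumina II. Viability is relative to the mean of plate DMSO vehicle controls.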

In the case of `Cn1cnc(-c2cc3nccc(Oc4ccc(NC(=S)NC(=O)Cc5ccccc5)cc4F)c3s2)c1`, the gametocyte viability is, setting by setting: (concentration: 1 µM) 90.2; (concentration: 10 µM) 93.5.

For `CO[C@H]1C[C@@H]2CC[C@@H](C)[C@@](O)(O2)C(=O)C(=O)N2CCCC[C@H]2C(=O)O[C@H]([C@H](C)C[C@@H]2CC[C@@H](OC(=O)C(C)(CO)CO)[C@H](OC)C2)CC(=O)[C@H](C)/C=C(\C)[C@@H](O)[C@@H](OC)C(=O)[C@H](C)C[C@H](C)/C=C/C=C/C=C/1C` [Temsirolimus (Torisel)], the gametocyte viability is 93.9 (concentration: 1 µM) and 88.4 (concentration: 10 µM).

With `CCCCCCCCCCCCC/C=C/[C@@H](O)[C@@H](N)CO` [D-erythro-Sphingosine], the gametocyte viability runs as follows: (concentration: 1 µM) 113; (concentration: 10 µM) 119.

Consider `COc1cc2ncnc(Nc3cccc(Cl)c3)c2cc1OC`, for which the gametocyte viability is, setting by setting: (concentration: 1 µM) 109; (concentration: 10 µM) 104.

As to `O=S(=O)(c1cccc2c(I)cccc12)N1CCCNCC1`, the gametocyte viability runs as follows: (concentration: 1 µM) 102; (concentration: 10 µM) 94.1.

As to `COc1cc(OC)c(/C=C/S(=O)(=O)Cc2ccc(OC)c(NCC(=O)O)c2)c(OC)c1`, the gametocyte viability is, setting by setting: (concentration: 1 µM) 93.4; (concentration: 10 µM) 101.

With `COc1cc2c(Nc3ccc(NC(=O)c4ccccc4)cc3)ncnc2cc1OCCCN1CCOCC1`, the gametocyte viability is 92.3 (concentration: 1 µM) and 92.5 (concentration: 10 µM).

Consider `CC[C@H](CO)Nc1nc(NCc2ccccc2)c2ncn(C(C)C)c2n1` [Roscovitine], for which the gametocyte viability was 107 (concentration: 1 µM) and 105 (concentration: 10 µM).

Regarding `O=C(O)c1cc(NCc2cc(O)ccc2O)ccc1O` [2-Hydroxy-5-(2,5-dihydroxybenzylamino)benzoic acid], the gametocyte viability by setting is: (concentration: 1 µM) 103; (concentration: 10 µM) 109.

As for `Cn1c(Nc2ccc(C(F)(F)F)cc2)nc2cc(Oc3ccnc(-c4ncc(C(F)(F)F)[nH]4)c3)ccc21`, the gametocyte viability was 103 (concentration: 1 µM) and 104 (concentration: 10 µM).

Consider `CC1CNCCN1S(=O)(=O)c1cccc2cnccc12` (configuration not stated), for which the gametocyte viability (concentration: 1 µM) is 97.5 and the gametocyte viability (concentration: 10 µM) is 97.9.

For the molecule `Nc1nc(Nc2ccc(S(N)(=O)=O)cc2)nn1C(=O)c1c(F)cccc1F`, the gametocyte viability was 101 (concentration: 1 µM) and 85.9 (concentration: 10 µM).

Take `O=c1ncn2nc(Sc3ccc(F)cc3F)ccc2c1-c1c(Cl)cccc1Cl`: the gametocyte viability by setting is: (concentration: 1 µM) 95.2; (concentration: 10 µM) 103.

Regarding `Cc1nc(NC(=O)N2CCC[C@H]2C(N)=O)sc1-c1csc(C(C)(C)C)n1`, the gametocyte viability is 101 (concentration: 1 µM) and 92.9 (concentration: 10 µM).

Take `C#Cc1cccc(Nc2ncnc3cc(OCCOC)c(OCCO)cc23)c1` [OSI-420 (Desmethyl Erlotinib)]: the gametocyte viability is, setting by setting: (concentration: 1 µM) 92.8; (concentration: 10 µM) 97.

In the case of `O=c1cc(N2CCOCC2)oc2c(-c3cccc4c3sc3ccccc34)cccc12`, the gametocyte viability (concentration: 1 µM) was 106 and the gametocyte viability (concentration: 10 µM) is 105.

For the molecule `O=c1cc(N2CCOCC2)oc2c(-c3ccccc3)cccc12`, the gametocyte viability is, setting by setting: (concentration: 1 µM) 105 and 79.5; (concentration: 10 µM) 103 and 92.

On to `COc1cc2nccc(Oc3ccc(NC(=O)Nc4cc(C)on4)c(Cl)c3)c2cc1OC` [Tivozanib (AV-951)], for which the gametocyte viability (concentration: 1 µM) was 94 and the gametocyte viability (concentration: 10 µM) is 99.8.

With `O=P(O)(O)C(O)c1ccc2ccccc2c1` (configuration not stated) [Hydroxy-2-naphthalenylmethylphosphonic acid], the gametocyte viability is, setting by setting: (concentration: 1 µM) 95.7; (concentration: 10 µM) 90.5.

Consider `N#CC(=C(/N)Sc1ccccc1N)/C(C#N)=C(\N)Sc1ccccc1N`, for which the gametocyte viability is 94.3 (concentration: 1 µM) and 95.9 (concentration: 10 µM).

`N#C/C(=C\c1ccc(O)c(O)c1)C(=O)Nc1ccccc1`: the gametocyte viability (concentration: 1 µM) is 99.6 and the gametocyte viability (concentration: 10 µM) was 104.

Turning to `N#C/C(=C\c1ccc(O)c(O)c1)C(N)=O`, the gametocyte viability reads like this: (concentration: 1 µM) 93.5; (concentration: 10 µM) 98.

Regarding `Cc1ccc(NC(=O)c2ccc(CN3CCN(C)CC3)cc2)cc1Nc1nccc(-c2cccnc2)n1` [Imatinib (Gleevec)], the gametocyte viability (concentration: 1 µM) was 104 and the gametocyte viability (concentration: 10 µM) was 110.

`O=C(NOC[C@H](O)CO)c1ccc(F)c(F)c1Nc1ccc(I)cc1F`: the gametocyte viability (concentration: 1 µM) is 114 and the gametocyte viability (concentration: 10 µM) is 110.

Take `CNC(=O)c1cc(Oc2ccc(NC(=O)Nc3ccc(Cl)c(C(F)(F)F)c3)cc2)ccn1` [Sorafenib (Nexavar)]: the gametocyte viability by setting is: (concentration: 1 µM) 114; (concentration: 10 µM) 115.

As for `C[C@@H](N)[C@H]1CC[C@H](C(=O)Nc2ccncc2)CC1`, the gametocyte viability by setting is: (concentration: 1 µM) 107 and 110; (concentration: 10 µM) 107 and 111.

For `N#C/C(=C\c1cc(Cl)cc(Cl)c1)c1cccnc1`, the gametocyte viability runs as follows: (concentration: 1 µM) 98.1; (concentration: 10 µM) 101.

`O=C1c2ccccc2-c2n[nH]c3cccc1c23`: the gametocyte viability by setting is: (concentration: 1 µM) 95.3 and 98.9; (concentration: 10 µM) 90.5 and 106.

Regarding `Cc1ccc(S(=O)(=O)/C=C/C#N)cc1`, the gametocyte viability (concentration: 1 µM) was 103 and the gametocyte viability (concentration: 10 µM) was 3.38 (active).

As for `CCCNC(=O)Nc1ccc(Oc2ncnc3cc(OC)c(OC)cc23)cc1Cl`, the gametocyte viability (concentration: 1 µM) is 97.6 and the gametocyte viability (concentration: 10 µM) is 104.

As for `CC1(C)CNc2cc(NC(=O)c3cccnc3NCc3ccncc3)ccc21` [Motesanib Diphosphate], the gametocyte viability runs as follows: (concentration: 1 µM) 97; (concentration: 10 µM) 97.4.

`CNC(=O)c1ccc(C)c(-n2c(C)cc(OCc3ccc(F)cc3F)c(Br)c2=O)c1`: the gametocyte viability (concentration: 1 µM) is 100 and the gametocyte viability (concentration: 10 µM) is 108.

On to `Nc1cc(C(F)(F)F)c(-c2cc(N3CCOCC3)nc(N3CCOCC3)n2)cn1`, for which the gametocyte viability runs as follows: (concentration: 1 µM) 107; (concentration: 10 µM) 98.6.

For the molecule `CC[C@H](Nc1ncnc2[nH]cnc12)c1nc2cccc(F)c2c(=O)n1-c1ccccc1`, the gametocyte viability is 95.1 (concentration: 1 µM) and 95.9 (concentration: 10 µM).

With `Cc1ccc(NC(=O)c2ccc(CN3CCN(C)CC3)cc2)cc1Nc1nccc(-c2cccnc2)n1` [Imatinib Mesylate], the gametocyte viability was 108 (concentration: 1 µM) and 111 (concentration: 10 µM).

Consider `Oc1cccc(-c2nc(N3CCOCC3)c3oc4ncccc4c3n2)c1`, for which the gametocyte viability was 115 (concentration: 1 µM) and 111 (concentration: 10 µM).

As to `CC(C)n1nc(-c2cc3cc(O)ccc3[nH]2)c2c(N)ncnc21`, the gametocyte viability was 105 (concentration: 1 µM) and 103 (concentration: 10 µM).

Take `CO[C@@H]1[C@H](N(C)C(=O)c2ccccc2)C[C@H]2O[C@]1(C)n1c3ccccc3c3c4c(c5c6ccccc6n2c5c31)C(=O)NC4`: the gametocyte viability runs as follows: (concentration: 1 µM) 91.1; (concentration: 10 µM) 95.9.

For the molecule `Clc1ccc(Nc2nnc(Cc3ccncc3)c3ccccc23)cc1` [Vatalanib dihydrochloride (PTK787)], the gametocyte viability reads like this: (concentration: 1 µM) 111; (concentration: 10 µM) 115.

In the case of `N#CC(=Cc1ccc2[nH]ccc2c1)C(N)=C(C#N)C#N`, the gametocyte viability is 100 (concentration: 1 µM) and 104 (concentration: 10 µM).

For `Cc1ccc(Nc2nccc(N(C)c3ccc4c(C)n(C)nc4c3)n2)cc1S(N)(=O)=O` [Pazopanib HCl], the gametocyte viability is 98 (concentration: 1 µM) and 109 (concentration: 10 µM).

Take `CNC(=O)CN1CCC(Oc2cc3c(Nc4cccc(Cl)c4F)ncnc3cc2OC)CC1`: the gametocyte viability reads like this: (concentration: 1 µM) 103; (concentration: 10 µM) 106.

`CCS(=O)(=O)c1cccc(-c2cc(C(=O)NC3CCN(C)CC3)c(C)c3[nH]c4ncc(C)cc4c23)c1`: the gametocyte viability reads like this: (concentration: 1 µM) 106; (concentration: 10 µM) 84.2.

For `CN(C)c1ccc(-c2nc3ncc(Cl)c(N4CCN(CC(=O)Nc5nccs5)CC4)c3[nH]2)cc1`, the gametocyte viability (concentration: 1 µM) is 82.4 and the gametocyte viability (concentration: 10 µM) is 101.

With `CCCCCCCCCCCCCCCC(=O)OC(CC(=O)[O-])C[N+](C)(C)C` (racemic) [Palmitoyl-DL-carnitine], the gametocyte viability (concentration: 1 µM) was 100 and the gametocyte viability (concentration: 10 µM) was 108.

For `C[C@@H]1CN(CC(=O)Nc2ccc3c(c2)Cc2cccc(-c4cc(=O)cc(N5CCOCC5)o4)c2S3)C[C@H](C)O1`, the gametocyte viability (concentration: 1 µM) was 86 and the gametocyte viability (concentration: 10 µM) was 68.

As for `CN1CC[C@H](c2c(O)cc(O)c3c(=O)cc(-c4ccccc4Cl)oc23)[C@H](O)C1` [Flavopiridol (Alvocidib)], the gametocyte viability reads like this: (concentration: 1 µM) 99.8; (concentration: 10 µM) 122.

On to `O=C(O)c1ccc2c(c1)nc(Nc1cccc(Cl)c1)c1ccncc12`, for which the gametocyte viability is 101 (concentration: 1 µM) and 107 (concentration: 10 µM).

In the case of `COc1cc(Nc2ncc(F)c(Nc3ccc4c(n3)N(COP(=O)(O)O)C(=O)C(C)(C)O4)n2)cc(OC)c1OC`, the gametocyte viability is, setting by setting: (concentration: 1 µM) 95.1; (concentration: 10 µM) 101.

As to `Cc1c(NC(=O)OC[C@@H]2COCCN2)cn2ncnc(Nc3ccc4c(cnn4Cc4cccc(F)c4)c3)c12`, the gametocyte viability is, setting by setting: (concentration: 1 µM) 85.8; (concentration: 10 µM) 96.

Turning to `Cc1cc(Nc2nc(N[C@@H](C)c3ccc(F)cc3)c(C#N)cc2F)n[nH]1`, the gametocyte viability was 97.5 (concentration: 1 µM) and 99.6 (concentration: 10 µM).

Take `O=C(O)c1ccc(Nc2ncc3c(n2)-c2ccc(Cl)cc2C(c2c(F)cccc2F)=NC3)cc1`: the gametocyte viability is, setting by setting: (concentration: 1 µM) 102; (concentration: 10 µM) 103.

In the case of `COc1cc2c(Oc3ccc4[nH]c(C)cc4c3F)ncnc2cc1OCCCN1CCCC1` [Cediranib (AZD2171)], the gametocyte viability was 88.6 (concentration: 1 µM) and 90.7 (concentration: 10 µM).

As to `O=C1C(c2c(O)[nH]c3ccccc23)=Nc2ccccc21` [Indirubin], the gametocyte viability was 104 and 100 (concentration: 1 µM); 113 and 97.3 (concentration: 10 µM).

Consider `CN(C)Cc1cccc(N=C(c2ccccc2)c2c(O)[nH]c3cc(C(=O)N(C)C)ccc23)c1`, for which the gametocyte viability (concentration: 1 µM) was 116 and the gametocyte viability (concentration: 10 µM) was 121.

Take `Cc1ccc(-n2nc(C(C)(C)C)cc2NC(=O)Nc2ccc(OCCN3CCOCC3)c3ccccc23)cc1` [BIRB 796 (Doramapimod)]: the gametocyte viability is 96 (concentration: 1 µM) and 98.8 (concentration: 10 µM).

`COC(=O)Nc1ccc(-c2nc(N3CCOCC3)c3cnn(C4CCN(C(=O)OC)CC4)c3n2)cc1`: the gametocyte viability is 97.3 (concentration: 1 µM) and 97.2 (concentration: 10 µM).

In the case of `O=C(O)c1ccc2nc(-c3ccccc3)c(-c3ccccc3)nc2c1`, the gametocyte viability runs as follows: (concentration: 1 µM) 98.6; (concentration: 10 µM) 95.2.

Consider `CNCCNS(=O)(=O)c1cccc2cnccc12`, for which the gametocyte viability runs as follows: (concentration: 1 µM) 104; (concentration: 10 µM) 108.

For the molecule `CC(C)CC(=O)Nc1n[nH]c2c1CN(C(=O)C1CCN(C)CC1)C2(C)C`, the gametocyte viability by setting is: (concentration: 1 µM) 96.4; (concentration: 10 µM) 110.

For `CCS(=O)(=O)Nc1ccc2[nH]c(O)c(C(=Nc3ccc(CN4CCCCC4)cc3)c3ccccc3)c2c1` [Hesperadin], the gametocyte viability was 110 (concentration: 1 µM) and 108 (concentration: 10 µM).
